Source: PubChem BioAssay (National Center for Advancing Translational Sciences (NCATS))
Pf growth 48h = P. falciparum growth inhibition at 48 hours (one generation); 310,000 compounds, 5.9% hits; P. falciparum luciferase growth in erythrocytes, 48 h; AID 504832; Potency, µM (doses to about 28.7 µM), most hits filed as inhibitors
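Cell-based growth assay: transgenic P. falciparum expressing firefly luciferase, cultured in red cells within RPMI 1640 containing 0.5% w/v Albumax, 24 mM bicarbonate and gentamycin. A drop in luciferase activity indicates inhibition.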
SARS PLP yeast = inhibitors of SARS-CoV papain-like protease in yeast; S. cerevisiae expressing SARS-CoV PLpro, growth rescue; 330,000 compounds, 0.19% hits; Potency, µM (series often up to 32.9 µM), usual class: activators; calls by dose curve; also: nearly all actives have a fitted effect of over 55% in size
AmpC inh no detg = AmpC beta-lactamase inhibition without detergent. AmpC nitrocefin hydrolysis, absorbance 480 nm, 0.0001% Triton. 330,000 compounds, 0.52% hits. P00811. Potency, µM (top dose mostly 57.1 µM), hits mostly inhibitors; also: nearly all actives have a fitted effect of over 20% in size
Target sequence (P00811 whole entry, looked up): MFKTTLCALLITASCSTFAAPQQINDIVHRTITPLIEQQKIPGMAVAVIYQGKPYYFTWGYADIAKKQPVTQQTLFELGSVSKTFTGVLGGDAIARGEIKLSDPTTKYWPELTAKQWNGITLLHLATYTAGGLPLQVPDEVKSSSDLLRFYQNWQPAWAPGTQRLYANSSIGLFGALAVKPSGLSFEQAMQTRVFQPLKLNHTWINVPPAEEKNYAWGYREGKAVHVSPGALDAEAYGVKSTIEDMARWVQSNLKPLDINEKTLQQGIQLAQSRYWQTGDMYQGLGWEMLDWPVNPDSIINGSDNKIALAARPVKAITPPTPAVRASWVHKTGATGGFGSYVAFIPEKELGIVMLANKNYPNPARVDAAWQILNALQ
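AmpC (5.3 nM in the dispensed reagent) in 20 mM phosphate pH 7.0 with 0.01% (detergent screen) or 0.0001% Triton X-100 was preincubated with compounds for 15 min at room temperature. Nitrocefin was then added from an 800 uM solution, and hydrolysis was followed at 480 nm.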
Sm TGR inh = inhibitors of Schistosoma mansoni thioredoxin glutathione reductase; Q962Y6; purified TGR, DTNB reduction, TNB absorbance 405 nm; Potency, µM (titrated, usually from 114 µM), most hits filed as inhibitors; 360,000 compounds, 3% hits; also: nearly all actives have a fitted effect of over 60% in size
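First, TGR (20 nM dispensed) and NADPH were mixed with compound. Second, a 15 min room-temperature incubation followed. Third, further NADPH and then DTNB were added to start the reaction. Finally, TNB absorbance was monitored kinetically.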
AmpC detergent = inhibitors of E. coli AmpC beta-lactamase with detergent; 370,000 compounds, 0.041% hits; AmpC hydrolysis of nitrocefin, absorbance 480 nm, 0.01% Triton; P00811; Potency, µM (titrated, usually from 114 µM), usual class: inhibitors; also: nearly all actives have a fitted effect of over 25% in size
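20 mM phosphate pH 7.0 + 0.01% (detergent screen) or 0.0001% Triton X-100; 5.3 nM AmpC reagent; cpd preinc 15 min RT; nitrocefin (800 uM stock) to start; A480 q20 s × 4 min; Activity was normalised to no-enzyme and no-compound control wells.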
Pf growth 96h = P. falciparum growth inhibition at 96 hours; P. falciparum luciferase reporter growth, 96 h; Potency, µM (series often up to 28.7 µM), hits mostly inhibitors; 320,000 compounds, 6.9% hits; AID 504834
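P. falciparum expressing integrated firefly luciferase, in erythrocytes at 2% hematocrit, 0.05% parasitemia, incubated with compounds 96 h at 37 C, 5% CO2. Growth inhibition read as loss of luminescence; two-generation exposure targets delayed-death apicoplast inhibitors.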
Each line names hits and unclear results; the compound was inactive in the other large screens. A selection: hits, their analogues and other compounds. The true share with any hit is near 12%. Unless noted, calls follow the shape of the dose curve; as a rule, active = well fitted curve in the direction sought with a large enough effect; inconclusive = small, poorly fitted or top-dose-only effect, or another doubt; inactive = no such curve, though single readings can be large; an effect the other way counts as inactive or inconclusive.

O=C(COc1ccc([N+](=O)[O-])cc1)Nc1nc(-c2ccccn2)cs1	Pf growth 48h 9.28µM, Pf growth 96h 6.57µM
Cc1onc(-c2c(Cl)cccc2Cl)c1C(=O)N=S(C)(=O)c1ccccc1 (stereo not drawn)	Pf growth 48h inconclusive, Pf growth 96h 10.4µM
O=C(COC(=O)C1=COCCO1)Nc1ncc(C(F)(F)F)cc1Cl	Sm TGR inh 100µM, AmpC detergent inconclusive, Pf growth 96h inconclusive
O=C(/C=C/c1ccccc1)c1ccccc1	Sm TGR inh inconclusive, Pf growth 96h inconclusive
O=C1CCCC2=C1C(c1ccccc1)C1C(=O)c3ccccc3C1=N2 (stereo not drawn)	none
CSc1ccc(CCNC(=O)c2ccc(-n3c(C)cc4c3CCCC4)cc2)cc1	none (no result: Pf growth 48h, SARS PLP yeast, AmpC inh no detg, Pf growth 96h)
CCOC(=O)c1c(C)oc2nc(C)nc(NCc3cccc(OC)c3)c12	none (no result: Pf growth 48h, SARS PLP yeast, AmpC inh no detg, Pf growth 96h)
COc1nccnc1NS(=O)(=O)c1ccc(NC(=S)NC(=O)c2cccc(F)c2)cc1	Sm TGR inh 45µM
Cc1ccc(Sc2ccc(CN3CCCC3)cc2[N+](=O)[O-])cc1	Pf growth 96h inconclusive
COc1ccc(C(Nc2cc(C)ccn2)c2ccc3ccc(C)nc3c2O)cc1 (stereo not drawn)	Pf growth 48h inconclusive, Sm TGR inh 0.4µM
Cc1oc(-c2ccc(F)cc2)nc1CN(Cc1ccccn1)CC1CCCO1 (stereo not drawn)	Pf growth 48h inconclusive, Sm TGR inh 40µM, Pf growth 96h inconclusive
Cn1c(=O)c(C(=O)c2ccccc2)nc2ccccc21	none (no result: Pf growth 48h)
CC(=O)c1c(C)oc2ccc(O)c(CN3CCOCC3)c12	Pf growth 96h 7.4µM (no result: Pf growth 48h)
COc1ccccc1CN1CC(C(=O)N(C)Cc2ccc(C)o2)CCC1=O (stereo not drawn)	Sm TGR inh 20µM
Oc1cccc(NC(=S)Nc2ccccc2)c1	Sm TGR inh 16µM
Cc1ccc(NC(=O)CCc2nc3ccccc3c(=O)[nH]2)cc1S(=O)(=O)N1CCOCC1	Pf growth 48h inconclusive, Pf growth 96h 4.15µM
N#Cc1c(Cl)nc(N/N=C/c2ccccc2)c(Cl)c1Cl	Pf growth 96h 5.2µM
CC1CCc2c(sc(NC(=O)/C=C/c3cccs3)c2C(=O)O)C1 (stereo not drawn)	Pf growth 96h 9.3µM
Cc1ccc(S(=O)(=O)c2cc(N3CCOCC3)nc(-c3ccccc3)n2)cc1	Pf growth 48h inconclusive, AmpC detergent inconclusive, Pf growth 96h 8.28µM
O=C(NC1CCCCC1)C1CCCN1S(=O)(=O)c1ccc(F)cc1 (stereo not drawn)	none
Cc1ccc(NC(=O)C2CC(=O)Nc3nncn32)cc1 (stereo not drawn)	none
O=C(Nc1ccncc1)Nc1ccc(F)c(Cl)c1	Pf growth 48h 3.3µM
CCN1C(=O)C(CC(=O)Nc2cccc(C(C)=O)c2)S/C1=N\c1ccccn1 (stereo not drawn)	AmpC detergent inconclusive
N/C(=C\C(=O)c1cc(Cl)ccc1O)C(Cl)(Cl)Cl	Pf growth 48h 2.94µM, Sm TGR inh inconclusive, Pf growth 96h 10.4µM
Cc1ccccc1N1C(=O)NC(=O)/C(=C\c2ccc3c(c2)CCCN3Cc2ccccc2)C1=O	Sm TGR inh inconclusive
Cn1nnnc1Sc1ncnc2scc(-c3ccc[nH]3)c12	Pf growth 48h 10µM, Sm TGR inh 11µM, Pf growth 96h inconclusive
CCOC(=O)N/N=C\c1ccc([N+](=O)[O-])s1	Pf growth 48h inconclusive, Pf growth 96h inconclusive
CCOC(=O)C1(CCCc2ccccc2)CCN(C(=O)CN2CCOC2=O)CC1	Pf growth 96h 15µM
CCOC(=O)c1[nH]c(COC(=O)CCOc2ccccc2OC)c(C(=O)OCC)c1C	none
Cc1ccc(N(CC(=O)NCc2ccco2)S(=O)(=O)c2ccccc2)cc1	Pf growth 48h 13µM, Sm TGR inh 25µM
NC(C(=O)O)C(c1ccccc1)C(F)F (stereo not drawn)	Sm TGR inh 56µM
COc1cccc(-c2ncc3ccccc3c2COC(=O)c2ccc(Br)cc2)c1	Pf growth 48h inconclusive, Pf growth 96h inconclusive
COC(=O)c1ccn(-c2nc(-c3ccc(Cl)cc3)cc(C(F)(F)F)n2)n1	none (no result: Pf growth 48h, SARS PLP yeast, AmpC inh no detg, Pf growth 96h)
CCOC(=O)N1CCC(NC(=O)C2CCCCN2S(=O)(=O)c2ccc(F)cc2)CC1 (stereo not drawn)	Pf growth 96h 1µM (no result: Pf growth 48h)
Cc1ccc(CNc2cc(-c3nn4c(C)nnc4s3)ccc2C)s1	Pf growth 48h 12µM, Pf growth 96h inconclusive
CC(=O)Nc1ccc(S(=O)(=O)NCc2cccn2Cc2cccc(C)c2)cc1	none (no result: Pf growth 48h, SARS PLP yeast, AmpC inh no detg, Pf growth 96h)
COC(=O)[C@@]12CCCCN1[C@H](c1ccc(-c3cccc(Cl)c3)c(OC)c1)[C@@H]1C(=O)N(C)C(=O)[C@@H]12	Pf growth 48h 9.3µM, Pf growth 96h 7.4µM
CN(Cc1ccc(Cl)cc1Cl)C(=O)CNC(=O)c1ccc2c(c1)OCO2	Pf growth 48h 10.4µM, AmpC detergent inconclusive, Pf growth 96h 11.7µM
O=C(/C=C/c1cccnc1)c1ccc(F)c(F)c1	Sm TGR inh 28.2µM
Cc1cc(N2C(=O)C(O)=C(C(=O)c3ccc(C)o3)C2c2cccs2)no1 (stereo not drawn)	Sm TGR inh inconclusive, AmpC detergent inconclusive, Pf growth 96h inconclusive
NS(=O)(=O)c1ccc(NC(=O)N2c3ccccc3Sc3ccccc32)cc1	Pf growth 48h inconclusive, AmpC inh no detg 35µM, Pf growth 96h 2.3µM
Cn1cnc([N+](=O)[O-])c1S(=O)(=O)c1ccc(Cl)cc1	Sm TGR inh 0.1µM, AmpC detergent inconclusive
O=C(COc1ccc(S(=O)(=O)NC2CCCCC2)cc1)NCc1ccccn1	Pf growth 96h 4.1µM
CCOc1ccc(CCNC(=O)c2ccc(-c3nc(COc4ccc(C)cc4)c(C)o3)cc2)cc1	none (no result: Pf growth 48h, SARS PLP yeast, AmpC inh no detg, Pf growth 96h)
COc1cc(C(=O)NNC2=CC(=O)CC(C)(C)C2)cc(OC)c1OC	none
COc1ccc(C2CC(=O)N3C(=C2C#N)SCC3(O)c2ccccc2)cc1 (stereo not drawn)	none
O=C1/C(=C/c2ccco2)SC(=S)N1c1cccnc1	Sm TGR inh 14µM
COC(=O)[C@]1(Cc2ccccc2)N[C@H](CN(C)C(=O)c2ccc(F)cc2)[C@@H]2C(=O)N(Cc3ccccc3)C(=O)[C@@H]21	none (no result: Pf growth 48h, Sm TGR inh, AmpC detergent, Pf growth 96h)
Cc1ccc(CNC(=O)Cc2ccc(-c3ccccc3)cc2)cc1	none
O=C(COc1ccc2c(c1)C(=O)CC1(CCCCC1)O2)NCc1ccccn1	Pf growth 48h inconclusive, Pf growth 96h inconclusive
